Experimental data from PubChem BioAssay (Tox21).
Results filed as inconclusive are left out. Values without a mark were called inactive. The source made the active and inactive calls. The call rests on the fitted dose curve; in most records, active means well fitted cell-killing curve with a large enough effect in the repeat runs; inconclusive means weak or mixed curves, or effect the other way; inactive means no such curve, though single readings can be large or run the other way.

Test: qHTS assay to identify small molecule antagonists of the retinoid-related orphan receptor gamma (ROR-gamma) signaling pathway - cell viability counter screen (AID 1159520); further: nearly all actives have a fitted effect of over 50% in size
Conditions: Tet-on RORgamma CHO cells viability, ATP luminescence, 16 h; series mostly up to 92.4 µM; activity, negative = cytotoxicity: at the top concentration
Excerpt: U.S. Tox21 Program National Center for Advancing Translational Sciences [NCATS] NIH Chemical Genomics Center [NCGC] U.S. Environmental Protection Agency [EPA] National Institutes of Environmental Health Sciences [NIEHS] National Toxicology Program [NTP] U.S. Food and Drug Administration [FDA] Tox21 Assay Overview: Nuclear steroid hormone receptors are involved in many biological processes including inflammatory responses, cell proliferation, and apoptosis. Environmental factors or compounds disrupting these nuclear receptor pathways and gene expression may promote susceptibility to immunotoxicants and autoimmune diseases. One important group of these expression factors are the retinoid-related orphan receptors. To assess compounds that may interfere with the retinoid-related orphan receptor gamma (ROR-gamma) transcription factor, a cell-based luciferase assay was used. The CHO cell-based assay utilizes a TET-inducible ROR expression factor and ROR response element-LUC reporter gene. Reporter gene activity was induced using Doxycycline Hyclate and measured after 16 hr incubation. Tet-on ROR gamma CHO cells were used to screen against the Tox21 10K compound library for cytotoxicity by measuring the viability of the cells based on the quantitation of the ATP.
Tox21 Assay Protocol Summary: Tet-on ROR gamma CHO cells were dispensed at 1,000 cells in 4 uL of culture medium per well into white wall/solid bottom 1536-well plates using a Multidrop Combi (Thermo Scientific, Waltham, MA) dispenser. Following incubation at 37 C and 5% CO2 for 4 hr, 23 nL of compounds dissolved in DMSO, positive controls or DMSO only were transferred by a Pintool station (Kalypsys, San Diego, CA) and after 2 hr incubation at 37 C, one ul of 1 uM (final concentration) of Doxycycline Hyclate was added to all the wells by using a Flying Reagent Dispenser (FRD) (Aurora Discovery, San Diego, CA). After 16 hr incubation at 37 C and 5% CO2, 5 uL of CellTiter-Glo reagent (Promega Corporation, Madison, WI) was added to each assay plate using FRD. After 30 min incubation at room temperature, luminescence was quantified on a ViewLux plate reader (Perkin Elmer, Waltham, MA).
On the % scale 0 is the no-effect control and ±100 the full control effect.

| SMILES | activity, negative = cytotoxicity | outcome |
| --- | --- | --- |
| c1ccc(CC2=NCCN2)cc1 | 1.13% [at 42.5 µM] | – |
| CC(NC(CCc1ccccc1)C(=O)O)C(=O)N1C(=O)N(C)CC1C(=O)O (stereo not given) | 0.925% [at 42.5 µM] | – |
| Nc1c[n+](N2CCOCC2)no1 | 5.3% [at 42.5 µM] | – |
| CCC=O | 3.97% | – |
| O=c1[nH]c(=O)n([C@H]2C[C@H](O)[C@@H](CO)O2)cc1I | 1.41% [at 42.5 µM] | – |
| Cc1ccc(=O)n(-c2ccccc2)c1 | 0.682% [at 42.5 µM] | – |
| C[C@](N)(Cc1ccc(O)cc1)C(=O)O | 1.71% [at 8.39 µM] | – |
| COc1c(N2C[C@@H]3CCCN[C@@H]3C2)c(F)cc2c(=O)c(C(=O)O)cn(C3CC3)c12 | 5.15% [at 42.5 µM] | – |
| O=[N+]([O-])c1ccc(F)cc1F | 0.3% | – |
| OC[C@]1(O)OC[C@@H](O)[C@H](O)[C@@H]1O | – | inactive |
| O=c1n(CCO)c(=O)n(CCO)c(=O)n1CCO | – | inactive |
| N#Cc1ccc(C2CCCc3cncn32)cc1 (stereo not given) | 4.4% [at 42.5 µM] | – |
| CCc1cccc2c(CCO)c[nH]c12 | 3.88% [at 42.5 µM] | – |
| NC(=O)Nc1ccccc1 | 1.64% | – |
| c1ccc([C@H]2CN3CCSC3=N2)cc1 | 2.49% [at 42.5 µM] | – |
| O=C(O)Cc1ccc(CCNS(=O)(=O)c2ccc(Cl)cc2)cc1 | 2.3% [at 42.5 µM] | – |
| CCO/C([O-])=N/c1c[n+](N2CCOCC2)no1 | 5.68% [at 42.5 µM] | – |
| CC/C=C\CCOC(C)=O | 1.55% | – |
| C=CCOCC(CC)(CO)COCC=C | 4.84% | – |
| CC(=O)CC(C)(C)C1CCCCC1 | -7.81% | – |

| SMILES | activity, negative = cytotoxicity | outcome |
| --- | --- | --- |
| O=C(O)CCCc1ccccc1 | -0.636% [at 42.5 µM] | – |
| CC(C(=O)O)c1ccc(CC2CCCC2=O)cc1 (stereo not given) | 4.59% [at 42.5 µM] | – |
| CCC(=O)OC(C)c1ccccc1 (stereo not given) | 6.6% | – |
| O=c1cc(CO)occ1O | 2.05% [at 42.5 µM] | – |
| CCN(CC)CCNC(=O)c1cc(S(C)(=O)=O)ccc1OC | 0.826% [at 42.5 µM] | – |
| CC(C[N+](C)(C)C)OC(N)=O (stereo not given) | 0.364% [at 42.5 µM] | – |
| CS(=O)(=O)O | -0.14% | – |
| CC(C)NCC(O)c1ccc(NS(C)(=O)=O)cc1 (stereo not given) | 0.526% | – |
| Nc1c2c(nc3ccccc13)CCCC2O (stereo not given) | 0.636% [at 42.5 µM] | – |
| NC(=O)c1ccc([N+](=O)[O-])cc1 | -14% | – |
| CN1C(=O)N(C)C(O)C1O (stereo not given) | 7.8% | – |
| CCC(C)S (stereo not given) | -0.272% [at 3.27 µM] | – |
| Nc1cc(=O)[nH]c(N)n1 | 1.76% [at 42.5 µM] | – |
| O=C1CC2CC1C1CCCC21 (stereo not given) | 2.86% | – |
| CC(=O)OCC(=O)[C@@]1(O)CC[C@H]2[C@@H]3CCC4=CC(=O)CC[C@]4(C)[C@H]3C(=O)C[C@@]21C | -1.75% [at 42.5 µM] | – |
| CC(C)(O)C(=O)c1ccccc1 | 0.0004% | – |
| Cc1ccc(Cl)cc1Cl | 1.99% | – |
| CCn1nc(C(=O)O)c(=O)c2cc3c(cc21)OCO3 | 2.94% [at 42.5 µM] | – |
| O=C1NC(=O)[C@@]2(CCOc3ccc(F)cc32)N1 | 2.88% [at 42.5 µM] | – |
| O=C(O)CN(CCOCCOCCN(CC(=O)O)CC(=O)O)CC(=O)O | 0.0573% [at 0.349 µM] | – |
